According to PubChem BioAssay (Tox21):
Inconclusive results are not listed. Entries that show only a call come without a potency. Unmarked numbers belong to inactive results. The source made the active and inactive calls. Calls follow the shape of the dose curve; as a rule, active = well fitted activation curve with a large enough effect in the repeat runs; inconclusive = weak or mixed curves; inactive = flat fitted curve, though single readings scatter.

experiment: A CellTox Green Cytotoxicity Assay to monitor cytotoxicity in HEK293 cells - 40 hour (AID 1224871); conditions: CellTox Green fluorescence; series mostly up to 76.8 µM; also: nearly all actives have a fitted effect of over 45% in size
Text: National Center for Advancing Translational Sciences [NCATS]
NIH Chemical Genomics Center [NCGC]
U.S. Environmental Protection Agency [EPA]
National Institutes of Environmental Health Sciences [NIEHS]
National Toxicology Program [NTP]
Cell-based models are critical for drug discovery. Determining the natural cytotoxic effects resulting from test compounds is an essential research activity. A CellTox Green Cytotoxicity Assay to monitor cytotoxicity in real time of continues cell culture during 40 hours of the compound treatment was used to screen Tox21 10K library compounds in Hek293 cells. CellTox Green Cytotoxicity Assay is a nonlytic, homogeneous, biofluorescent method to measure cytotoxicity in cell culture after experimental manipulation. The assay system uses a proprietary asymmetric cyanine dye that is excluded from viable cells but preferentially stains the dead cell's DNA. […] Viable cells produce no appreciable increases in fluorescence. Therefore, the fluorescence signal produced by the binding interaction with dead cell DNA is proportional to cytotoxicity.
The mixture of Hek293 cell suspension and reagents were dispensed at 600cells/6 ul/well in 1536-well tissue culture treated black solid bottom plates using a Multidrop dispenser. After the assay plates were incubated at a 37 C/5% CO2 incubator for 5 hours, 23 nL of compounds dissolved in DMSO, positive and negative controls was transferred to the assay plate by a pintool work station. The plates were incubated at 37 C for 40 hours. The fluorescence intensity were measured at 0h, 8h, 16h, 24h, 32h and 40h time points using ViewLux plate reader during compound treatment.
Potency is read from the fitted curve at half-maximal effect.

| Structure (SMILES) | Potency | cytotoxicity increase |
| --- | --- | --- |
| CCCCCCCCCCCCN1CCCCCC1=O | inactive |  |
| COc1cc2nc(N(C)CCCNC(=O)C3CCCO3)nc(N)c2cc1OC (stereo not given) | inactive |  |
| O=C(O)c1ccc(S(=O)(=O)O)cc1C(=O)O | inactive |  |
| Cc1oc(-c2ccccc2)nc1CCOc1cccc2c1ccn2CCC(=O)O | inactive |  |
| CN1CCC(N(Cc2cccs2)c2ccccc2)CC1 | 19 µM (active) |  |
| Cc1ccc(C(C)OC(=O)C2(C)CCC(C(=O)O)C2(C)C)cc1 (stereo not given) | inactive |  |
| CCCCCCCCCOS(=O)(=O)O | inactive |  |
| CCCCCCc1ccc(-c2ccc(C#N)cc2)cc1 | inactive |  |
| O=C1CCCCCCCCCCCC(=O)OCCO1 | 54.9 µM (active) |  |
| Nc1c(CC(=O)O)cccc1C(=O)c1ccc(Br)cc1 | inactive |  |
| O=C(O)C(S)C(S)C(=O)O (stereo not given) | inactive |  |
| CC(C)Cc1ccc(C(C)C(=O)OCc2ccccn2)cc1 (stereo not given) | inactive |  |
| ClCCOCCOCCCl | inactive |  |
| CCc1c(C(=O)NN2CCCCC2)nn(-c2ccc(Cl)cc2Cl)c1-c1ccc(Br)cc1 | inactive |  |
| O=P(O)(OCc1ccccc1)OCc1ccccc1 | inactive |  |
| COS(=O)(=O)C(F)(F)F | inactive |  |
| CCCn1cnc2c1c(=O)n(CCCCC(C)=O)c(=O)n2C | inactive |  |
| Cc1ccc(N=Nc2c(O)c(C(=O)O)cc3ccccc23)c(S(=O)(=O)O)c1 | inactive |  |
| C=C1[C@H]2CC[C@@H]3[C@H]2C(C)(C)CCC[C@]13C | inactive |  |
| CCC(C)O (stereo not given) | inactive |  |

| Structure (SMILES) | Potency | cytotoxicity increase |
| --- | --- | --- |
| Nc1cccc([N+](=O)[O-])c1 | inactive |  |
| Cc1cccc(C)c1NC(=O)CN(CC(=O)O)CC(=O)O | inactive |  |
| O=C1CCC(=O)O1 | inactive |  |
| O=C(c1ccc(F)cc1)C1CCN(CCn2c(=S)[nH]c3ccccc3c2=O)CC1 | inactive |  |
| C#CCN(C)CCCOc1ccc(Cl)cc1Cl | inactive |  |
| C1CCCNCCC1 | inactive |  |
| O=C(O)c1ccco1 | inactive |  |
| CNC(=O)CN(CCN(CCN(CC(=O)[O-])CC(=O)NC)CC(=O)[O-])CC(=O)[O-].O.[Gd+3] | inactive |  |
| O=C(OCCc1ccccc1)c1ccccc1 | inactive |  |
| CCN(CC)c1ccc2c(-c3ccccc3C(=O)O)c3ccc(=[N+](CC)CC)cc-3oc2c1 | 24.5 µM (active) |  |
| CCn1cc(C(=O)O)c(=O)c2cnc(N3CCNCC3)nc21 | inactive |  |
| C/C(=C(\CCOP(=O)(O)O)SC(=O)c1ccccc1)N(C=O)Cc1cnc(C)nc1N |  | -7.37% [at 6.97 µM] |
| C[C@@H](c1ncncc1F)C(O)(Cn1cncn1)c1ccc(F)cc1F (stereo not given in full) | inactive |  |
| Brc1c2ccccc2cc2ccccc12 | inactive |  |
| COc1ccnc(CS(=O)c2nc3ccc(OC(F)F)cc3[nH]2)c1OC (stereo not given) | inactive |  |
| COc1cc2nc(Cl)nc(N)c2cc1OC | inactive |  |
| CN(C)c1ccc(CCO)cc1 | inactive |  |
| NS(=O)(=O)c1ccc(N2CCCCS2(=O)=O)cc1 | inactive |  |
| CCO[C@H](Cc1ccc(OCCc2ccc(OS(C)(=O)=O)cc2)cc1)C(=O)O | inactive |  |
| CCCCOC(=O)CCCCCCCC(=O)OCCCC | inactive |  |
